From PubChem BioAssay (EPA / NIEHS) come the findings set out here.

Read-out in assay [1]: E-selectin (Homo sapiens) (UniProt P16581)
Kind of assay: BSK_SAg_Eselectin: BioMAP Diversity Plus: SAg Assay for Eselectin Biomarker Activity (AID 2283091). As to conditions: primary human HUVEC with PBMC; actives raise or lower the signal. The gist of the method: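 E-selectin ELISA readout at 24 h post-dosing in human umbilical vein endothelial cell/PBMC co-culture; gain or loss of signal fitted relative to DMSO baseline.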

Read-out in assay [2]: Monokine induced gamma interferon (MIG), CXCL9 (gene 4283)
The assay is described as follows: BSK_SAg_MIG: BioMAP Diversity Plus: SAg Assay for Monokine induced gamma interferon (MIG) Biomarker Activity (AID 2283092). As to conditions: primary human HUVEC with PBMC; actives raise or lower the signal. In a few lines:
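Measures CXCL9 protein by ELISA in a human vascular primary-cell co-culture (umbilical vein endothelium with PBMC) 24 h after chemical addition. Activity is scored up or down from the DMSO control.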

Assay [3] can be described thus: BSK_SAg_PBMCCytotoxicity: PBMC Cytotoxicity Assessment in the BioMAP Diversity Plus: SAg Assay (AID 2283093).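 Further: PBMC viability measured as Alamar Blue reduction fluorescence at 546/580 nm; fitted both ways against DMSO so a hit may be loss or gain of signal.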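 On AC50: PBMC superantigen activated with SEB plus TSST-1 one hour after compound addition.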 As to conditions: primary human HUVEC with PBMC. In a few lines:
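Alamar Blue reduction (6 h, ex/em 546/580 nm) read after 90 h culture of PBMC pre-dosed 1 h then stimulated with SEB plus TSST-1, 20 ng/mL each. Gain or loss of signal fitted relative to DMSO.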

Read-out in assay [4]: Interleukin-8 (IL8), CXCL8 (gene 3576)
Kind of assay: BSK_SAg_IL8: BioMAP Diversity Plus: SAg Assay for Interleukin-8 (IL8) Biomarker Activity (AID 2283094). As to conditions: primary human HUVEC with PBMC; actives raise or lower the signal. In a few lines:
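Chemicals were dosed onto a human endothelial–PBMC co-culture, and IL-8 was quantified by ELISA after 24 h. Both increases and decreases were fitted relative to DMSO.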

Assay [5] is described as follows: BSK_SAg_Proliferation: Cell Proliferation Assessment in the BioMAP Diversity Plus: SAg Assay (AID 2283095).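 Further: relative cell number as total protein by SRB absorbance in sub-confluent culture.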 As to conditions: primary human HUVEC with PBMC. The gist of the method: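 Absorbance of sulforhodamine B at 560 nm reports total protein in a human vascular endothelial/PBMC co-culture after 96 h chemical exposure. Gain or loss of signal is fitted in both directions against DMSO.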

Assay [6] is described as follows: BSK_SAg_SRB: Viability Assessment in the BioMAP Diversity Plus: SAg Assay (AID 2283096).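 Further: cells read one day after compound addition; hits may be either gain or loss of signal compared with DMSO.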 As to conditions: primary human HUVEC with PBMC. The gist of the method:
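SRB absorbance at 560 nm served as the viability read-out. Cells (HUVEC plus peripheral blood mononuclear cells) were TCA-fixed and stained 24 h post-dosing; activity fitted in both directions against DMSO controls.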

The target of assay [7] is human CYP19A1, CYP19A1 (gene 1588) (UniProt P11511). Kind of assay: NVS_ADME_hCYP19A1: NovaScreen (NVS) CYP450-related Enzyme Activity (ADME) Assay for human CYP19A1 (AID 2283098; active means hit-call score of the fitted dose curve at least 0.9, where 1 is the maximum;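 on AC50: potency for inhibitors seen as loss of fluorescent enzyme signal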). In a few lines: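 Primary testing was in duplicate at a single 10 uM concentration, with actives followed up in concentration-response series. Fluorescence read-out of recombinant enzyme activity at 0.5 h, cell-free. Acetonitrile was the negative-control baseline.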
Sequence of human CYP19A1, CYP19A1 (gene 1588) (P11511 whole entry, looked up): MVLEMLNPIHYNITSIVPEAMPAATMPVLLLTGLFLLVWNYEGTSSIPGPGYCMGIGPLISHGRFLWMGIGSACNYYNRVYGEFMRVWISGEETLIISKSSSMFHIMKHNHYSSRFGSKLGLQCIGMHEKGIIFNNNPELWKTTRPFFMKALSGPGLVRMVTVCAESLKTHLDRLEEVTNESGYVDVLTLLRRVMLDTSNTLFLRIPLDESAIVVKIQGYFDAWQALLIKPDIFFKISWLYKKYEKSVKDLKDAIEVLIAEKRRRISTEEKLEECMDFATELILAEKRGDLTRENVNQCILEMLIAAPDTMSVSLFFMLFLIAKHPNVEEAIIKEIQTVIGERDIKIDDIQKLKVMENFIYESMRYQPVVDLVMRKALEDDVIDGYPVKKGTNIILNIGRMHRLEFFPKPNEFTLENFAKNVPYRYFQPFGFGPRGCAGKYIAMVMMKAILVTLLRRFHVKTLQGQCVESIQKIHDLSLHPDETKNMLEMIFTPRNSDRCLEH

In assay [8] the target is human CYP2B6, CYP2B6 (gene 1555) (UniProt P20813). Kind of assay: NVS_ADME_hCYP2B6: NovaScreen (NVS) CYP450-related Enzyme Activity (ADME) Assay for human CYP2B6 (AID 2283101; active means hit-call score of the fitted dose curve at least 0.9, where 1 is the maximum). The gist of the method:
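Recombinant protein, specific fluorescent substrate, read at 1 h post-dosing. Primary: single 10 uM, duplicate; follow-up: concentration series. Activity = signal loss vs acetonitrile baseline, with positive and negative controls on every plate.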

In assay [9] the target is human CYP1A2, CYP1A2 (gene 1544) (UniProt P05177). Kind of assay: NVS_ADME_hCYP1A2: NovaScreen (NVS) CYP450-related Enzyme Activity (ADME) Assay for human CYP1A2 (AID 2283102; active means hit-call score of the fitted dose curve at least 0.9, where 1 is the maximum;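 further: potency for inhibition since loss of fluorescence marks reduced CYP1A2 activity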). In a few lines: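 Fluorescence-intensity enzyme activity read-out, taken 0.5 h post-dosing, using insect-cell-derived recombinant CYP1A2 and specific fluorescent substrate. Acetonitrile served as negative control/baseline. Single-concentration duplicate screen at 10 uM, then concentration-response follow-up.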
Sequence of human CYP1A2, CYP1A2 (gene 1544) (P05177 whole entry, looked up): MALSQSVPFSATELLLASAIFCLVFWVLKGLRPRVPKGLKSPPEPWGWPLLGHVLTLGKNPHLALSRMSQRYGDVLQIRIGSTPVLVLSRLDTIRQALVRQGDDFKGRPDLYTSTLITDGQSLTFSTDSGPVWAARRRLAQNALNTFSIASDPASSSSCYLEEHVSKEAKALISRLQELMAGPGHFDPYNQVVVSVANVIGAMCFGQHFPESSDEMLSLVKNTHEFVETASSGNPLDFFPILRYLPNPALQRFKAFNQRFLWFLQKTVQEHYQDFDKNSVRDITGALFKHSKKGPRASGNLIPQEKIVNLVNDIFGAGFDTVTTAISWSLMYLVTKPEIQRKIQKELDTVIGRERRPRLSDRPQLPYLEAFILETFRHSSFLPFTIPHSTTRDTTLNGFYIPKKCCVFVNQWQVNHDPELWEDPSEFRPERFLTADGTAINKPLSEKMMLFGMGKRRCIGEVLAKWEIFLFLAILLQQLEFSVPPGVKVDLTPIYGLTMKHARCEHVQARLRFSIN

Assay [10] has as its target human CYP2J2, CYP2J2 (gene 1573) (UniProt P51589). Kind of assay: NVS_ADME_hCYP2J2: NovaScreen (NVS) CYP450-related Enzyme Activity (ADME) Assay for human CYP2J2 (AID 2283106; active means hit-call score of the fitted dose curve at least 0.9, where 1 is the maximum). In a few lines: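 Chemicals were first tested at 10 uM in duplicate, and hits meeting criteria such as 30% inhibition were run in singleton concentration series with a 20 uM top concentration. Enzyme activity of recombinant CYP2J2 was measured by fluorescence after 1 h, relative to acetonitrile.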

In assay [11] the target is human CYP2D6, CYP2D6 (gene 1565) (UniProt P10635). Kind of assay: NVS_ADME_hCYP2D6: NovaScreen (NVS) CYP450-related Enzyme Activity (ADME) Assay for human CYP2D6 (AID 2283107; active means hit-call score of the fitted dose curve at least 0.9, where 1 is the maximum). The gist of the method:
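Fluorescence intensity read 1 h post-dosing; insect-cell-expressed recombinant protein with fluorogenic substrate, no cells. Activity is scored as signal loss relative to acetonitrile baseline, first at a single 10 uM concentration in duplicate, then as concentration series for confirmed actives.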

The target of assay [12] is human CYP2C9, CYP2C9 (gene 1559) (UniProt P11712). The assay is described as follows: NVS_ADME_hCYP2C9: NovaScreen (NVS) CYP450-related Enzyme Activity (ADME) Assay for human CYP2C9 (AID 2283108; active means hit-call score of the fitted dose curve at least 0.9, where 1 is the maximum). In a few lines:
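Fluorescence readout of CYP2C9 activity (SF9-expressed human enzyme) at 0.75 h. The primary screen used 10 uM in duplicate, with concentration-response follow-up for actives; acetonitrile was the negative control.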

Assay [13] addresses Cytochrome P450 2C19 (Homo sapiens) (UniProt P33261). The assay is described as follows: NVS_ADME_hCYP2C19: NovaScreen (NVS) CYP450-related Enzyme Activity (ADME) Assay for human CYP2C19 (AID 2283113; active means hit-call score of the fitted dose curve at least 0.9, where 1 is the maximum;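 further: potency for inhibition seen as loss of fluorescent signal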). In a few lines: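 Recombinant insect-cell-expressed enzyme, fluorescent substrate, 1 h after chemical addition, fluorescence intensity. Baseline = acetonitrile vehicle; activity scored as signal loss. Primary HTS single concentration 10 uM, duplicate; actives retested in concentration series.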

The subject of a further assay is rat CYP2B1, gene 24300. Kind of assay: NVS_ADME_rCYP2B1: NovaScreen (NVS) CYP450-related Enzyme Activity (ADME) Assay for rat CYP2B1 (AID 2283117; active means hit-call score of the fitted dose curve at least 0.9, where 1 is the maximum). The gist of the method: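 Cell-free fluorescence enzyme assay, recombinant rat CYP2B1, 0.75 h after dosing. Single-concentration duplicates at 10 uM preceded concentration series (max 20 uM) for actives; acetonitrile as negative-control baseline.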

The target in assay [14] is rat CYP2A2, Cyp2a2 (gene 24895) (UniProt P15149). Kind of assay: NVS_ADME_rCYP2A2: NovaScreen (NVS) CYP450-related Enzyme Activity (ADME) Assay for rat CYP2A2 (AID 2283116; active means hit-call score of the fitted dose curve at least 0.9, where 1 is the maximum). The gist of the method: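 Compounds first tested in duplicate at 10 uM, then in singleton concentration series up to 20 uM when over threshold. Activity of the recombinant enzyme read by fluorescence at 0.2 h, normalised to acetonitrile vehicle.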
Sequence of rat CYP2A2, Cyp2a2 (gene 24895) (P15149 whole entry, looked up): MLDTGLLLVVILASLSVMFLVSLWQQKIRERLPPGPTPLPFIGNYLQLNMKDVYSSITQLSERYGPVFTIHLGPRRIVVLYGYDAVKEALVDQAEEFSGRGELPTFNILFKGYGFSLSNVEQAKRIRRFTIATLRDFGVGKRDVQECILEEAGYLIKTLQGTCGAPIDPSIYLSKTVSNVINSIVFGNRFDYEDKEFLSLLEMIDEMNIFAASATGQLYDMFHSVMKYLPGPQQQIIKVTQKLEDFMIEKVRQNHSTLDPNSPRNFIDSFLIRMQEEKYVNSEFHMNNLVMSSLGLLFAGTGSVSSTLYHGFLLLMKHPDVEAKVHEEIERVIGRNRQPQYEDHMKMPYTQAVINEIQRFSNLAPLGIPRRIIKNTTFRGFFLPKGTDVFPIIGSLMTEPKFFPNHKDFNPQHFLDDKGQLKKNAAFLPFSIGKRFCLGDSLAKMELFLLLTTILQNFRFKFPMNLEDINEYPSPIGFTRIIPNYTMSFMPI

Inconclusive results are not listed. Calls of active or inactive are those of the source. How the source made its calls, unless noted: active means hit-call score of the fitted dose curve at least 0.9, where 1 is the maximum; inactive means score below 0.9.

Sequence of E-selectin (Homo sapiens) (P16581 whole entry, looked up): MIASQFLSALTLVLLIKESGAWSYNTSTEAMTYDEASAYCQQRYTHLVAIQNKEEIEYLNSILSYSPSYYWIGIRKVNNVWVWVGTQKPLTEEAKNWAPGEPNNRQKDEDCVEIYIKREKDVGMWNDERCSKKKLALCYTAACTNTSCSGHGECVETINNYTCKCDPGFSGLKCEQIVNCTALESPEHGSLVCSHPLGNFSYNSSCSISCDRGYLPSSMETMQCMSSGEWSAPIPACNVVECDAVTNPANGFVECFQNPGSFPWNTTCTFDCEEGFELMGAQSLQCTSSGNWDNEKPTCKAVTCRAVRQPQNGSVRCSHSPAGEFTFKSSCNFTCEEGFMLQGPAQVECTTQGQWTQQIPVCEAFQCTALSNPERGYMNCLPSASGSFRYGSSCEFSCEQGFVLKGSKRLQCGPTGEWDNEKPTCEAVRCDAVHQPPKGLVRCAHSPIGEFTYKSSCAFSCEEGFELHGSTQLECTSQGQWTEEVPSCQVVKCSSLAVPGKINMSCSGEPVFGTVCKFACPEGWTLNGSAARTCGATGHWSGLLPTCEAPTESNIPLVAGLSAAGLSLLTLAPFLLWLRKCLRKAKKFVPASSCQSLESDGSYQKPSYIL
Sequence of human CYP2J2, CYP2J2 (gene 1573) (P51589 whole entry, looked up): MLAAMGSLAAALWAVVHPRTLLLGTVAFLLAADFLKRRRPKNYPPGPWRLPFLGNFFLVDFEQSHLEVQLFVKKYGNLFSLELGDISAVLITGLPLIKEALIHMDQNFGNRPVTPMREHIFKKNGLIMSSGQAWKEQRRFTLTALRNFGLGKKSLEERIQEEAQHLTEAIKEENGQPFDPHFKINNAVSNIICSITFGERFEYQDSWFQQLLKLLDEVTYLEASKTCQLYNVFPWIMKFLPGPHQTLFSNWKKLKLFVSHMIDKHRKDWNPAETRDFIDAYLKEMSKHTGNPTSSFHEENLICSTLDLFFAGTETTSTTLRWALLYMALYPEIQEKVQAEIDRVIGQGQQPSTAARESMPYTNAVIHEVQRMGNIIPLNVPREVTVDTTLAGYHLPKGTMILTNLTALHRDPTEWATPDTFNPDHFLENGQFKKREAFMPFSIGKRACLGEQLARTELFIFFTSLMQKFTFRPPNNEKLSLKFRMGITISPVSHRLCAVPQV
Sequence of human CYP2B6, CYP2B6 (gene 1555) (P20813 whole entry, looked up): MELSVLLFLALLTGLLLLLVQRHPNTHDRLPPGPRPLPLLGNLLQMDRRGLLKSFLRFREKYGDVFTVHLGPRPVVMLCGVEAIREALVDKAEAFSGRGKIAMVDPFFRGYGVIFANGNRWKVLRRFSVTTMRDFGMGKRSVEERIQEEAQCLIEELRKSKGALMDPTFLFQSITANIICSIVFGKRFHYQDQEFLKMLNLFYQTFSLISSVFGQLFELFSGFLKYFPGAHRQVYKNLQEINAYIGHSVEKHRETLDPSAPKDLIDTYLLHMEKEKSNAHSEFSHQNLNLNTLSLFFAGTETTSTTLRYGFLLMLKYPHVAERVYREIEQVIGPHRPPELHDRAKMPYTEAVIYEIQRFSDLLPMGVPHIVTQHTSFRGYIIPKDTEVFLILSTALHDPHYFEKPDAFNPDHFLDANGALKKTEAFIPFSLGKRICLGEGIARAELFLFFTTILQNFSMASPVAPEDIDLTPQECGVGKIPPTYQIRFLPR
Sequence of human CYP2D6, CYP2D6 (gene 1565) (P10635 whole entry, looked up): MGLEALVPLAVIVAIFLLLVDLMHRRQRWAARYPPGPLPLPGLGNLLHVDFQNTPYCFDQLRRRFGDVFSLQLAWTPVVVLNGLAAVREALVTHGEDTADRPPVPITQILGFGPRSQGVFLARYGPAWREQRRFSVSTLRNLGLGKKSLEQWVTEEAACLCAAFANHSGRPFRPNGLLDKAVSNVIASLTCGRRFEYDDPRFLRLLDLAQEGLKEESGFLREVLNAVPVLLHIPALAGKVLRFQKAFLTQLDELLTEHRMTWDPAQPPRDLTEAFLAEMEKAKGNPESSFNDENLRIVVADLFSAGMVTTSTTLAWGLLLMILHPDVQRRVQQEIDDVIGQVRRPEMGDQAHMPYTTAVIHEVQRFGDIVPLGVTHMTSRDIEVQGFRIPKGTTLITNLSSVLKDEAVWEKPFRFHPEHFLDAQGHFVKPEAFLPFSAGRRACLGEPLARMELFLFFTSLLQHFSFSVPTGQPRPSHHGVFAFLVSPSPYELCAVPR
Sequence of human CYP2C9, CYP2C9 (gene 1559) (P11712 whole entry, looked up): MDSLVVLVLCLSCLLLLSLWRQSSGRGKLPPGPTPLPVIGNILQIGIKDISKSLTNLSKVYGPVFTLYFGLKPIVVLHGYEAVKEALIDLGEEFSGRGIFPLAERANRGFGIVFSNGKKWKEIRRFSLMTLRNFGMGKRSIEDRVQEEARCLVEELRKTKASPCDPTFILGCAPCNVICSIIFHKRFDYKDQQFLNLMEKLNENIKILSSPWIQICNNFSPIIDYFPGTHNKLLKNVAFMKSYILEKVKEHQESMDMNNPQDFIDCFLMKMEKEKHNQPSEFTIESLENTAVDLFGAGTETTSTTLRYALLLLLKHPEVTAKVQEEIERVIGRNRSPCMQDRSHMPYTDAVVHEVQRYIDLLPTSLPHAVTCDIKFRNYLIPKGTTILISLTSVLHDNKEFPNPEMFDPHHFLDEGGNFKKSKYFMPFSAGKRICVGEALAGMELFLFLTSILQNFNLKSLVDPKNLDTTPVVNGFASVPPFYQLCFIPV

By AC50 is commonly meant the midpoint of the concentration-response curve, whichever way the signal moves. Consider `CCOP(=S)(OCC)Oc1ccc([N+](=O)[O-])cc1`, for which the AC50 was 32.8 µM (active) in assay [1]; 32.1 µM (active) in assay [5]; 0.99 µM (active) in [8]; 2.2 µM (active) in assay [9]; 0.609 µM (active) in assay [10]; 2.62 µM (active) in [12]. In addition, the AC50 was 0.21 µM (active) in assay [13] and 0.559 µM (active) in the assay with rat CYP2B1, gene 24300. The outcome in assay [2], in [3], in assay [4], in assay [6], in [7] and in assay [11] was inactive.
As to `CCc1cnc(C2=NC(C)(C(C)C)C(=O)N2)c(C(=O)O)c1` (stereo not given), the outcome in assay [1], in assay [2], in assay [3], in assay [4], in assay [5] and in assay [6] was inactive.
Turning to `CCCOc1nn(C(=O)NS(=O)(=O)c2ccccc2C(=O)OC)c(=O)n1C`, the result in assay [1], in assay [2], in assay [3], in [4], in [5] and in assay [6] was inactive.
`CNC(=O)Oc1cccc2c1OC(C)(C)O2`: the AC50 in assay [1] is 15 µM (active); in assay [5], 20 µM (active). Moreover, the outcome in [2], in assay [3], in assay [4] and in assay [6] was inactive.
Regarding `N#CSCSC#N`, the concentration at half-maximal activity (AC50) in assay [1] is 11.1 µM (active); in assay [2], 8.84 µM (active); in assay [3] it was 3.25 µM (active); in assay [4], 11.7 µM (active); in [5], 1.99 µM (active); in assay [6] it was 6.08 µM (active).
For the compound `CCCCN(CC)c1c([N+](=O)[O-])cc(C(F)(F)F)cc1[N+](=O)[O-]`, the AC50 is 27.6 µM (active) in assay [1], 24.4 µM (active) in assay [3], 18.9 µM (active) in [5] and 1.93 µM (active) in [7]. Moreover, the outcome in [2], in [4] and in [6] was inactive.
For `CNC(=O)ON=C(C)SC`, the result in assay [1], in [2], in assay [3], in assay [4], in assay [5] and in assay [6] was inactive. Besides, in assay [7], the compound was called inactive.
As to `CCc1cccc(C)c1N(C(=O)CCl)C(C)COC` (stereo not given), the result in assay [1], in assay [2], in assay [3], in [4], in [5] and in assay [6] was inactive. In addition, the compound was classed as inactive in assay [7]. Further, the AC50 in assay [8] was 2.11 µM (active); in assay [13] it was 4.6 µM (active); in [14], 5.57 µM (active); in the assay on rat CYP2B1, gene 24300 it was 6.43 µM (active).
As to `CCOP(=S)(OCC)SCCSCC`, the outcome in [1], in [2], in assay [3], in assay [4], in [5] and in assay [6] was inactive.
For `CSc1nc(NC(C)C)nc(NC(C)C)n1`, the outcome in assay [1], in assay [2], in assay [3], in assay [4], in assay [5] and in [6] was inactive. The compound was called inactive in [7] and in [10]. For the same compound, the AC50 is 5.92 µM (active) in [9] and 13.4 µM (active) in assay [13].
For the compound `Cc1nn(-c2cc(NS(C)(=O)=O)c(Cl)cc2Cl)c(=O)n1C(F)F`, the outcome in [1], in assay [2], in assay [3], in [4], in assay [5] and in assay [6] was inactive.
